Pf growth 48h – P. falciparum growth inhibition at 48 hours (one generation); P. falciparum luciferase growth in erythrocytes, 48 h; Potency, µM (doses to about 28.7 µM), for the others: top-dose activity change, negative = inhibition, hits mostly inhibitors; 5.9% of 310,000 active; active = well fitted inhibition curve with a large enough effect; inconclusive = small, poorly fitted or top-dose-only effect, or another doubt; inactive = no such curve, though single readings can be large or run the other way; note: % is set by controls: 0 for no effect and ±100 for the full control effect
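Cell-based growth assay: transgenic P. falciparum expressing firefly luciferase, cultured in red cells within RPMI 1640 containing 0.5% w/v Albumax, 24 mM bicarbonate and gentamycin. A drop in luciferase activity indicates inhibition.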
SARS PLpro yeast – inhibitors of SARS-CoV papain-like protease in yeast. 0.19% of 330,000 active. Potency, µM (highest dose often 32.9 µM), without a hit: top-dose activity, positive = growth rescue, hits mostly activators. S. cerevisiae expressing SARS-CoV PLpro, growth rescue; note: 0% is about no effect; nearly all actives have a fitted effect of over 55% in size
NS1 inh – inhibitors of influenza NS1 protein function; Potency, µM (series often up to 46.1 µM), for the others: at the highest dose activity, positive = more growth; 0.4% of 270,000 active; note: actives are rising curves; nearly all actives have a fitted effect of over 50% in size
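Growth recovery, yeast-based: influenza A NS1 expressed in S. cerevisiae causes slow growth, and suppressors are detected by OD600. The parent strain without NS1 is used as positive control.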
Pf growth 96h – P. falciparum growth inhibition at 96 hour, primary screen for plastid delayed-death inhibitors | P. falciparum luciferase reporter growth, 96 h | Potency, µM (titrated, usually from 28.7 µM), without a hit: at the highest dose activity change, negative = inhibition, most hits filed as inhibitors | 6.9% of 320,000 active | AID 504834; active = well fitted inhibition curve with a large enough effect; inconclusive = small, poorly fitted or top-dose-only effect, or another doubt; inactive = no such curve, though single readings can be large or run the other way; note: % is set by controls: 0 for no effect and ±100 for the full control effect
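96 h incubation, 37 C, 5% CO2, of luciferase-reporter P. falciparum-infected RBCs (2% hematocrit, 0.05% parasitemia final) with test compounds; endpoint luminescence.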
* marks the source's active call; other numbers are inactive results; [ ] = remark or other dose. In the library only some 10% were active in any assay of this set; here they are far more common. Unless noted, calls come from the whole dose curve. Potency is the fitted concentration of half-maximal effect.

CCC(CC)c1nnc(NC(=O)C2CSC3(C)CCC(=O)N23)s1 (stereo not drawn) was read as Pf growth 48h 5%, SARS PLpro yeast 4% and Pf growth 96h 12%.
For Cc1ccc(C(=O)NCCc2nnc3ccc(SCC(=O)Nc4ccccc4C)nn23)cc1 the results were Pf growth 48h inconclusive, SARS PLpro yeast 4%, NS1 inh 0% and Pf growth 96h 10µM*.
Screening COC(=O)c1c(NC(=O)CN2CCC3(O)CCCCC3C2c2ccccc2OC)sc(C)c1C (stereo not drawn) returned Pf growth 48h 5.2µM*, SARS PLpro yeast -29%, NS1 inh -14% and Pf growth 96h inconclusive.
O=C(Nc1ccc(Cl)cc1)N1CCN(c2ccc3nnc(-c4ccc(F)cc4)n3n2)CC1 was read as Pf growth 48h 9.3µM*, SARS PLpro yeast 3%, NS1 inh -11% and Pf growth 96h inconclusive.
Screening O=[N+]([O-])c1cc(S(=O)(=O)N2CCCCC2)ccc1NCCN1CCOCC1 returned Pf growth 48h inconclusive, SARS PLpro yeast 1% and Pf growth 96h inconclusive.
For COc1ccc(N(C)S(=O)(=O)c2c(C)[nH]c(=O)[nH]c2=O)c(OC)c1 the results were Pf growth 48h 0%, SARS PLpro yeast 6%, NS1 inh 0% and Pf growth 96h 6.6µM*.
Screening CC(OC(=O)c1ccc([N+](=O)[O-])s1)C(=O)NC1CCCCC1C (stereo not drawn) returned Pf growth 48h 13µM*, SARS PLpro yeast -22% and Pf growth 96h inconclusive.
COc1ccc(/C=N/Nc2nc(Nc3ccccc3)nc(N3CCCC3)n2)cc1 was read as Pf growth 48h inconclusive, SARS PLpro yeast 2% and Pf growth 96h 0%.
For CCc1ccc(N(CC)C(=O)c2cn(C)c(=O)c3ccccc23)cc1 the results were SARS PLpro yeast 0%, NS1 inh 5% and Pf growth 96h 0%.
COc1ccccc1CN1C[C@@H]2C[C@@H](c3ccc(C)cc3)N3CCC[C@@]23C1=O was read as Pf growth 48h inconclusive, SARS PLpro yeast -1%, NS1 inh -4% and Pf growth 96h inconclusive.
COC(=O)c1cnc(Oc2ccc(NC(=O)NC(=O)c3ccccc3Cl)cc2)cc1C(F)(F)F was read as Pf growth 48h 77%, SARS PLpro yeast 0%, NS1 inh -1% and Pf growth 96h 41%.
Cc1ccc(NC(=O)NC2CCCCCCC2)cc1 was read as Pf growth 48h 131%, SARS PLpro yeast 2%, NS1 inh 4% and Pf growth 96h inconclusive.
For O=C1CSC(c2ccccc2F)N1c1ccccc1F (stereo not drawn) the results were SARS PLpro yeast 0%, NS1 inh 2% and Pf growth 96h 47%.
Screening Cc1ccc(NC(=O)CNC(=O)Cc2cccc3ccccc23)c(O)c1 returned Pf growth 48h -20%, SARS PLpro yeast -8% and Pf growth 96h 32%.
For Cc1[nH]c(-c2ccco2)nc1C(=O)O the results were Pf growth 48h 10%, SARS PLpro yeast -7%, NS1 inh 7% and Pf growth 96h 6.6µM*.
Cc1c(NC(=O)c2ccc(-c3ccc([N+](=O)[O-])cc3Cl)o2)c(=O)n(-c2ccccc2)n1C was read as Pf growth 48h 20%, SARS PLpro yeast 1%, NS1 inh 2% and Pf growth 96h 9.3µM*.
Screening CSCCC(NC(=O)c1ccco1)C(=O)NC1CCC(C)CC1 (stereo not drawn) returned SARS PLpro yeast 1%.
`Nc1ccc(-c2cc(N)n(-c3ccccc3)n2)cc1` gave Pf growth 48h 6.6µM*, SARS PLpro yeast -4% and NS1 inh 11%.
`C#CCN1c2ccccc2Sc2cccnc21` gave Pf growth 48h 0.33µM*, SARS PLpro yeast -2%, NS1 inh -2% and Pf growth 96h 0.12µM*.
Screening COc1ccc(/C=N/N2CCN(c3ccc(Cl)cc3)CC2)cc1 returned Pf growth 48h 74%, SARS PLpro yeast 3%, NS1 inh 18% and Pf growth 96h 63%.
For CCOC(=O)c1ccc(/C=C2/C=C(c3ccccc3)N(c3ccc(Cl)c(C(=O)O)c3)C2=O)cc1 the results were Pf growth 48h inconclusive, SARS PLpro yeast 8%, NS1 inh 3% and Pf growth 96h 13µM*.
CC(C)C[C@@]12C(=O)N(c3cccc(Cl)c3)C(=O)N1[C@H](c1ccc(Br)cc1)[C@@H]1C(=O)N(C(C)(C)C)C(=O)[C@@H]12 was read as Pf growth 48h 3.7µM*, SARS PLpro yeast -5% and Pf growth 96h 4.1µM*.
`CCCc1cc(=O)[nH]c(SCC(=O)NCc2ccc3c(c2)OCO3)n1` gave Pf growth 48h 4%, SARS PLpro yeast -2%, NS1 inh 21% and Pf growth 96h 12µM*.
For O=C(O)c1cc(NS(=O)(=O)c2cccc3nsnc23)cc(C(=O)O)c1 the results were Pf growth 48h -4%[0.00184 µM], SARS PLpro yeast 1%, NS1 inh 6% and Pf growth 96h 7.4µM*.
`Cc1ccc2c(N)c(C(=O)N(c3ccccc3)c3ccccc3)sc2n1` gave Pf growth 48h 9.3µM*, SARS PLpro yeast -7%, NS1 inh 10% and Pf growth 96h inconclusive.
COc1ccc(Nc2ccccc2NC(=O)c2ccccc2Br)cc1 was read as Pf growth 48h 1.7µM*, SARS PLpro yeast -3%, NS1 inh -39% and Pf growth 96h 2.1µM*.
`O=c1[nH]c2ccccc2nc1NCc1ccccc1` gave Pf growth 48h 23%, SARS PLpro yeast -1%, NS1 inh -12% and Pf growth 96h 4.7µM*.
`N#C/C(=C\c1ccc(/C=C(/C#N)c2nn(CCO)c(N)c2C#N)cc1)c1nn(CCO)c(N)c1C#N` gave Pf growth 48h 7%, SARS PLpro yeast 11%, NS1 inh 4% and Pf growth 96h 0%.
`O=C(N/N=C/c1ccc(OC(F)F)cc1)c1ccc(Br)cc1` gave Pf growth 48h 24%, SARS PLpro yeast -14%, NS1 inh 0% and Pf growth 96h 11%.
N#Cc1cccc(-c2csc(N3CCC(C(N)=O)CC3)n2)c1 was read as Pf growth 48h -7% and Pf growth 96h 2%.
For CCn1c(C)c(Br)c(=O)c(C(=O)OC)c1-c1ccc(Cl)cc1 the results were Pf growth 48h -14%, SARS PLpro yeast -1%, NS1 inh 2% and Pf growth 96h 6%.
`COc1ccc(C(C(=O)NC2CCCC2)N(C(=O)c2ccoc2C)c2ccc(C)c(C)c2)cc1` (stereo not drawn) gave Pf growth 48h inconclusive, SARS PLpro yeast -29%, NS1 inh 15% and Pf growth 96h 1µM*.
CCOC(=O)CN1C(=O)CC(c2ccccc2)C1=O (stereo not drawn) was read as Pf growth 48h 2%, SARS PLpro yeast -1%, NS1 inh -3% and Pf growth 96h inconclusive.
`COc1ccc(N(CC(=O)NC2CCCCCC2)S(=O)(=O)c2c(C)nn(C)c2C)cc1` gave Pf growth 48h -24%, SARS PLpro yeast 1%, NS1 inh -13% and Pf growth 96h inconclusive.
